Laboratory results taken from PubChem BioAssay (NCATS).
Inconclusive results are not listed. A call without a number means that no potency is given here. Calls of active or inactive are those of the source. Calls come from the whole dose curve; as a rule, active = well fitted inhibition curve with a large enough effect; inconclusive = small, poorly fitted or top-dose-only effect; inactive = flat fitted curve, though single readings scatter.
Potency is the fitted concentration of half-maximal effect.

The compounds below were run against Calcium and integrin-binding protein 1 (Homo sapiens) (UniProt Q99828) (assay: Primary qHTS for Identification of Calcium Integrin Binding Protein 1 (CIB1) Competitor (AID 1508620)). Details: CIB1-GST / FITC-alphaIIb peptide fluorescence polarization; series mostly up to 114 µM.
Sequence of Calcium and integrin-binding protein 1 (Homo sapiens) (Q99828 whole entry, looked up): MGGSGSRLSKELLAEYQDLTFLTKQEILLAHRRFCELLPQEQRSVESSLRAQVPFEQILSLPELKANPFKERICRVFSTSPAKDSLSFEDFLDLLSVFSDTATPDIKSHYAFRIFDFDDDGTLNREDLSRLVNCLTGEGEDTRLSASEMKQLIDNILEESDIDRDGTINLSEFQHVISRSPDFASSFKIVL
Outline: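 CIB1-GST (1 uM final) and compound incubated 15 min at room temperature before adding FITC-alphaIIb peptide tracer (100 nM final). Competition for binding read by fluorescence polarization (ex 480, em 540) after another 15 min at room temperature.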
For `COc1ccc2nc3n[nH]c(C)c3c(NCCOCCO)c2c1`, the Potency was 50.1 µM (active). `CC(C)NC(=O)COc1cccc(-c2nc(Nc3ccc4[nH]ncc4c3)c3ccccc3n2)c1` was tested, and the Potency was “inactive”. In the case of `CC(C)c1cc2c(N3CCN(C4=NCC(C)(C)S4)CC3)ncnc2s1`, the Potency is reported as “inactive”. In the case of `CC(C)(O)C(=O)N1CCN(c2ccc(C(F)(F)F)c(C3=C(c4c[nH]c5ccccc45)C(=O)NC3=O)c2)CC1`, the Potency is reported as “inactive”. For `Oc1ccc(-c2cnc3ccc(NCc4ccco4)nn23)cc1`, the Potency was “inactive”. `O=C(NCCCN1CCC2(CC1)OCc1ccccc12)[C@H]1CCCN1Cc1ccccc1` was tested, and the Potency was “inactive”. In the case of `COCCCNC(=O)c1ccc(Cn2c(=O)c3ccccc3n(Cc3ccc(C(C)C)cc3)c2=O)cc1`, the Potency is reported as “inactive”. `NC(=O)c1cnc(N[C@@H]2CCCC[C@H]2N)nc1Nc1cccc(-n2nccn2)c1` was tested, and the Potency was “inactive”. In the case of `CC(=O)NCc1cccc(OC[C@@H](O)CNCCc2ccc(NS(=O)(=O)c3ccccc3)cc2)c1`, the Potency is reported as “inactive”. For `CCCC(CCC)C(=O)Nc1ccn([C@@H]2O[C@H](CO)[C@@H](O)C2(F)F)c(=O)n1`, the Potency was “inactive”. In the case of `Cc1cn2c(n1)Cc1ccc(Cl)cc1C(c1ccc(N)cc1)=N2`, the Potency is reported as “inactive”. `Cc1c(C2=CCN(C(=O)N(C)C(C)C)CC2)nnn1-c1cccnc1F` was tested, and the Potency was “inactive”. For `O=c1ccc2ccc(OCCCCN3CCN(c4cccc5sccc45)CC3)cc2[nH]1`, the Potency was “inactive”. For `CC(C)[C@@H](c1ccc(C(F)(F)F)cc1CN(Cc1cc(C(F)(F)F)cc(C(F)(F)F)c1)c1nnn(C)n1)N1CCC(C(=O)O)CC1`, the Potency was “inactive”. In the case of `CN1CCN(C2=Nc3ccccc3Nc3ccc(OS(=O)(=O)C(F)(F)F)cc32)CC1`, the Potency is reported as “inactive”. For `COc1ccc(CCCN2CCC(COC(c3ccccc3)c3ccccc3)CC2)cc1`, the Potency was “inactive”. In the case of `CC(C)Oc1ccc(-c2cnc3c(-c4ccnc5ccccc45)cnn3c2)cc1`, the Potency is reported as “inactive”. In the case of `CCN(CCNC(=O)Nc1ccccc1Br)c1cccc(C)c1`, the Potency is reported as “inactive”. `COc1ccc(OC)c(-c2ccc(NC(=O)c3ccncc3F)cc2)c1` was tested, and the Potency was “inactive”. With `C[C@@H](NC(=O)C(=O)c1c[nH]c2ccc([N+](=O)[O-])cc12)c1ccccc1` the Potency was “inactive”. `CCn1c2ccccc2c2cc(Nc3ccnc(NCCCN4CCOCC4)n3)ccc21` was tested, and the Potency was “inactive”. In the case of `NC(=O)c1nc(Nc2ccccc2)sc1NC(=O)C1CCCCC1`, the Potency is reported as “inactive”. For `COc1ccc(-c2cc3onc(-c4ccncc4)c3c(=O)n2C)cc1`, the Potency was “inactive”. With `CC#C[C@@H](CC(=O)O)c1ccc(OCc2ccc(CN3CCC4(C=Cc5ccccc54)CC3)s2)cc1` the Potency was “inactive”. With `Cc1cc(NC(=O)c2cccc(NC(=O)/C=C/CN(C)C)c2)ccc1Nc1nccc(-c2cccnc2)n1` the Potency was “inactive”. For `Cc1ccc(S(=O)(=O)N2CCC[C@H]2c2ccc(F)cc2)cc1`, the Potency was “inactive”. For `Cc1[nH]c(/C=C2\C(=O)Nc3ccc(F)cc32)c(C)c1C(=O)NCCN1CCCC1`, the Potency was “inactive”. For `Fc1ccc(N2CCN(CCC3OCCc4ccccc43)CC2)cc1` (centres undefined), the Potency was “inactive”. For `COC(=O)C(Cc1ccc(OCCn2c(=O)sc3cc(C(=O)c4ccccc4)ccc32)cc1)C(=O)OC`, the Potency was “inactive”. `COc1cc(-c2nc(N[C@H](CO)Cc3ccccc3)ccc2C(=O)NCCOc2ccccc2)cc(OC)c1OC` was tested, and the Potency was “inactive”. With `C[C@@H](NC(=O)c1ccc(C#Cc2cccc(F)c2)cn1)C(C)(C)O` the Potency was “inactive”. For `COc1ccccc1-c1ccc(-c2cn(C(=O)N3CCCCC3Cc3ccccc3)nn2)cc1` (centres undefined), the Potency was “inactive”. `O=C(NCCCN1CCOCC1)c1cnn2c(-c3ccccc3)cc(-c3ccccc3)nc12` was tested, and the Potency was “inactive”. In the case of `N#Cc1cccc(C(=O)Nc2cc(-c3ccccc3)nn2-c2ccccc2)c1`, the Potency is reported as “inactive”. For `CC[C@@H](Nc1c(Nc2cccc(C(=O)N(C)C)c2O)c(=O)c1=O)c1cc(C(C)C)co1`, the Potency was “inactive”. With `CCNc1nc(Nc2cc(F)c(C(=O)N3CCOCC3)cc2OC)ncc1C(F)(F)F` the Potency was “inactive”. With `CC(C)(C)Oc1ccc(OCC2Cc3ccccc3CN2C(=O)c2cccc3ccccc23)cc1` (centres undefined) the Potency was “inactive”. For `O=C(NCCN1CCC(n2c(=O)[nH]c3ccccc32)CC1)c1cc2cc(F)ccc2[nH]1`, the Potency was “inactive”. With `O=C(Nc1cc(C(F)(F)F)cc(C(F)(F)F)c1)c1cnc(Cl)nc1C(F)(F)F` the Potency was “inactive”.
